CYP2C19 inh: inhibitors of human CYP2C19. P33261. CYP2C19 Supersomes, luciferin-H EGE luminescence, 30 min. inhibition, % at 5 µM. hit rate 21% among 96,000;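 active means CYP2C19 inhibition above a set limit at 5 µM in the primary screen, cut at about 50% in these data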;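 further: plate controls were negative control wells for no effect and 2.5 mM tranylcypromine positive control for full effect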
Target sequence (P33261 whole entry, looked up): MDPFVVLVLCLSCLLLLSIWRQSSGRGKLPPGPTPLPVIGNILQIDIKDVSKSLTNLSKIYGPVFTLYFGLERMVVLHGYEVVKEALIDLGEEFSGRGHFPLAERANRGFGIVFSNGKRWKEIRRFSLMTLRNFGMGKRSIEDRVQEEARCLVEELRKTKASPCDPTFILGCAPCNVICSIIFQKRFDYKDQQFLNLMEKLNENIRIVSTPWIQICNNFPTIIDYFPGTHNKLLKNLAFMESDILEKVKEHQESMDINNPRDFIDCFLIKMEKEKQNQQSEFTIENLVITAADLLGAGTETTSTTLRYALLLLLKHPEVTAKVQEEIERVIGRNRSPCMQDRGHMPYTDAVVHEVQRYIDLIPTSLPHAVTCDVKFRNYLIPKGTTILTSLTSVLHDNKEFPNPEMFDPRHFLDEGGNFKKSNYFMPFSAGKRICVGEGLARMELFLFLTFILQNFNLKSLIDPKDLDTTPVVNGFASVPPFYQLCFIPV
CYP2C9 inhib: inhibitors of human CYP2C9; CYP2C9 Supersomes, luciferin-H conversion, luminescence; inhibition, % at 5 µM; hit rate 20% among 96,000; AID 777;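 active means blocking of liver enzyme CYP2C9 beyond about 50% at 5 µM, limit read from the data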
CYP2C9 act: CYP2C9 (human) activation | activation factor at 5 µM | hit rate 1.4% among 96,000 | recombinant CYP2C9, luciferin-H conversion, luminescence; active compounds read high; factor 1 = untreated enzyme, 0 = blocked;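 active means activation factor of 2 or more for CYP2C9 at a 5 µM dose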;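 further: 0 = sulfaphenazole-blocked wells and 1 = vehicle-only wells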
CYP2C19 act: increases human CYP2C19 enzyme activity; 96,000 tested, under 10 active; activation factor at 5 µM; recombinant CYP2C19, luciferin-H EGE luminescence; active compounds read high; 0 = fully inhibited enzyme, 1 = untreated enzyme; AID 1025;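 active means activation factor of at least 2 at 5 µM in the primary screen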;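 further: 0 = wells with 2.5 mM tranylcypromine and 1 = vehicle-only wells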
Cav3 T inh: human Cav3.2 channel inhibition, primary screen. O95180. Cav3.2-expressing cells, Fluo-4 calcium fluorescence FDSS; active compounds read low. B-score at 10 µM. hit rate 4% among 100,000. AID 449739;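 active means single-dose well whose peak fluorescence ratio is a statistical outlier from its plate by either plate-standardised score or position-corrected B-score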
Starred values were filed as active, the others as inactive; / = not tested or not shown. An excerpt weighted towards active compounds, which were near 27% of everything screened.

SMILES | CYP2C19 inh | CYP2C9 inhib | CYP2C9 act | CYP2C19 act | Cav3 T inh
C=CCn1c(C(C)NC(=O)CCC)nc2ccccc21 (centres undefined) | / | / | / | / | 0.76
O=C(OCc1ccccc1Cl)c1cccnc1Cl | 29 | -84 | 1.8 | 0.7 | -1.1
COC(=O)c1cccc(-n2nnnc2SCC(=O)Nc2cc(C)on2)c1 | 51* | 52* | 0.5 | 0.5 | -0.3
O=C(Nc1ccc2c(c1)CCC2)c1cc2ccccc2o1 | 16 | -28 | 1.3 | 0.8 | -3.3
O=C(CN1CCN(Cc2ccc(F)cc2Cl)C1=O)NCCc1ccc(Cl)cc1 | 37 | 67* | 0.3 | 0.6 | -4.2
CCOC(=O)c1c(NC(=O)CSc2nc(C)cc(C)c2C#N)sc(C(C)=O)c1C | 24 | 18 | 0.8 | 0.8 | /
O=C(NCC(=O)N(CCc1ccccc1)C(C(=O)NC1CCCCC1)c1ccncc1)c1ccco1 (centres undefined) | 82* | 92* | 0.1 | 0.2 | 0.33
COC(=O)COc1ccc(S(=O)(=O)N2CCc3ccccc3C2)cc1C | 79* | -109 | 2.1* | 0.2 | /
Cc1cccc(C)c1N1CCN(S(=O)(=O)c2ccc(F)cc2)CC1 | 97* | 93* | 0.1 | 0 | 1.3
CCC(=O)c1cc(-c2nc3ccccc3n2C)n(C)c1 | 56* | 65* | 0.3 | 0.4 | 0.66
CC(C)c1cc(NCCCN2CCOCC2)n2c(nc3ccccc32)c1C#N | / | / | / | / | -0.24
OCc1ccccc1CNCc1ccccc1 | 62* | 8 | 0.9 | 0.4 | 1.2
COC(=O)Cc1cc(=O)[nH]c(/N=C(\N)Nc2ccccc2)n1 | 0 | -6 | 1.1 | 1 | 1.2
COc1ccc(NC(=O)C23CCC(C2)C(C)(C)C3=O)cc1 (centres undefined) | 34 | 21 | 0.8 | 0.7 | 0.39
COc1ccc(OC)c(S(=O)(=O)N2CCN(c3c(C)cccc3C)CC2)c1 | 50* | 98* | 0 | 0.5 | -7.3*
O=c1[nH]c(CSc2nnc(COc3ccccc3)n2-c2ccccc2)nc2ccccc12 | 85* | 90* | 0.1 | 0.1 | -3.9*
CCCN1C(=O)/C(=C/C=C2\N(CC)c3ccccc3C2(C)C)SC1=S | 14 | 33 | 0.7 | 0.9 | -4.5*
Cc1noc(C)c1COC(=O)C1(c2cccc(F)c2)CCCC1 | 37 | 56* | 0.4 | 0.6 | -5*
COc1ccc(NC(=O)CCn2nc(C)cc2C)cc1 | 68* | -43 | 1.4 | 0.3 | 1.2
O=C(NCc1ccccc1)c1nc2c(nnn2Cc2cccc(Cl)c2)c(=O)[nH]1 | / | / | / | / | -0.31
COc1ccc(C(CNC(=O)C2CC(=O)N(Cc3ccc(C)cc3)C2)N(C)C)cc1 (centres undefined) | 29 | 21 | 0.8 | 0.7 | 1.3
CCOc1ccc(CCNC(=O)c2cc3sccc3n2CC)cc1OCC | 51* | 17 | 0.8 | 0.5 | -2.6
Cc1ccc(C(=O)NNC(=S)NC(=O)c2ccc(Cl)cc2)cc1 | 0 | 87* | 0.1 | 1 | -4.2*
Nc1nc2nc(SCC(=O)N3CCCc4ccccc43)[nH]c2c(=O)[nH]1 | -19 | -19 | 1.2 | 1.2 | -0.069
c1ccc(COc2ccc(CNn3cnnc3)cc2)cc1 | 25 | 24 | 0.8 | 0.8 | -1.9
SMILES | CYP2C19 inh | CYP2C9 inhib | CYP2C9 act | CYP2C19 act | Cav3 T inh
CN(CC(=O)NCc1ccco1)S(=O)(=O)c1ccc2c(c1)n(C)c(=O)c(=O)n2C | -10 | 2 | 1 | 1.1 | -3.1
Cc1ccc(C(=O)NCCn2cc(SCC(=O)N3CCOCC3)c3ccccc32)cc1 | 28 | 22 | 0.8 | 0.7 | 0.95
Cc1ccc(N2C(=S)N=C(Nc3ccccc3C)C23CCOC(C)(C)C3)cc1 (centres undefined) | 33 | 51* | 0.5 | 0.7 | -6.1*
Cc1c(Cl)cccc1NC(=O)Cn1cccc1 | 25 | -1 | 1 | 0.8 | 0.11
Clc1ccccc1OCCn1ccnc1 | 66* | 74* | 0.3 | 0.3 | 0.45
CCOC(=O)c1c(C)[nH]c(C(=O)COC(=O)C(C)N2C(=O)C3CCCCC3C2=O)c1C (centres undefined) | 55* | 52* | 0.5 | 0.4 | -3.2*
Cn1c(=O)c2c(nc(NCc3ccc4c(c3)OCO4)n2Cc2ccccc2)n(C)c1=O | 56* | 65* | 0.3 | 0.4 | -6*
CCc1ccc(NC(=O)CCn2cccc2)cc1 | 71* | 23 | 0.8 | 0.3 | 0.35
CC(c1ccccc1)C1C(C#N)=C(N)OC2=C1C(=O)CC(C)(C)C2 (centres undefined) | 90* | 84* | 0.2 | 0.1 | 0.41
CCC(c1nnnn1CCOC)N1CCN(c2cccc(C(F)(F)F)c2)CC1 (centres undefined) | 69* | 55* | 0.4 | 0.3 | -0.018
Cc1ccc(CC(=O)NC(C)CCc2ccccc2)cc1 (centres undefined) | 37 | 71* | 0.3 | 0.6 | -3.4
O=C(O)c1ccc(-n2nnnc2Oc2cccc3cccnc23)cc1 | -12 | -2 | 1 | 1.1 | 0.4
Oc1ccc(/C=N/Nc2cccc3cccnc23)c(O)c1 | 5 | -205 | 3* | 1 | -0.0048
CC1CCN(C(=O)CCCOc2ccc(Cl)cc2)CC1 | / | / | / | / | -2.1
COc1cccc(CNC(=O)CCS(=O)(=O)c2cccc3nsnc23)c1 | 64* | -33 | 1.3 | 0.4 | /
C[C@@]12CC(=O)NC1N(C(=O)c1cccc(C(F)(F)F)c1)C(c1ccccc1OC(=O)c1cccc(C(F)(F)F)c1)C2 (some centres undefined) | 48 | 94* | 0.1 | 0.5 | -2.8
Cc1ccc2nc(SCc3nc4c(cnn4-c4ccccc4)c(=O)[nH]3)[nH]c2c1 | 0 | 8 | 0.9 | 1 | /
O=C1CC(N(C(=O)c2ccco2)c2ccc(F)cc2)C(=O)N1c1ccc(F)cc1 (centres undefined) | 13 | 4 | 1 | 0.9 | 0.81
CCC(=O)c1ccc(OCC(=O)N2CCc3cc(OC)c(OC)cc3C2)cc1 | 41 | 38 | 0.6 | 0.6 | 0.0067
CCOC(=O)c1cn(CC(=O)Nc2cccc(Cl)c2C)nn1 | 13 | 32 | 0.7 | 0.9 | 0.91
CCCCNC(=O)c1onc(CSc2ccc(F)c(F)c2)c1C(=O)NCCCC | / | / | / | / | -1.4
O=C(CSc1c2c(nc3cc(Cl)ccc13)CCCC2)NCc1ccco1 | 98* | 88* | 0.1 | 0 | -2.5
CCOC(=O)c1c(C)[nH]c(C(=O)CSc2nnc(C3CC3)n2N)c1C | 69* | 66* | 0.3 | 0.3 | -0.041
CCOc1cc(S(=O)(=O)NCc2ccc3c(c2)OCO3)c(C)cc1C | 86* | 91* | 0.1 | 0.1 | -6.2*
COc1cc(NC(=O)c2cnn3c(C)cc(C)nc23)c(OC)cc1Cl | 22 | 11 | 0.9 | 0.8 | 0.83
c1ccc(-n2nnnc2-c2cnc(-c3ccncc3)nc2-c2cccs2)cc1 | / | / | / | / | -3.3
Cc1nn(C)c(C)c1S(=O)(=O)N1CCCC(C(=O)NCC2COc3ccccc3O2)C1 (centres undefined) | 4 | -35 | 1.3 | 1 | 0.9
CCOc1ccc(C2CC(c3ccccc3C)n3ncnc3N2)cc1 (centres undefined) | 64* | 3 | 1 | 0.4 | -2.3
CCOC(=O)CSc1nc2ccccc2c(=O)n1C1CCCC1 | 16 | 36 | 0.6 | 0.8 | -2.5

Compound activity deposited in PubChem by several laboratories.
